Assay outcomes: PubChem, Broad Institute
The list is not random: actives were taken first. Their share in the collection is about 3.4%.
esBAF inh: Bmi1 luciferase reporter increase in mESCs, primary screen, esBAF inhibitor project, mouse ES cells, Bmi1 luciferase knock-in, single point. reporter increase, % at 12.5 µM. 24 h; 100% = twice the neutral-well signal. 350,000 tested, 2% active; in the data active = activation above about 40%; inconclusive = no clear call, values can overlap the other calls;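 also: 0% = median of the plate's neutral control wells and 100% = double that signal; a rise in the Bmi1 reporter signal indicates esBAF inhibition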
HSF1 activator: HSF-1 activators, primary screen, NIH3T3-HGL cells, MG132 stress, luminescence, single point. NIH3T3-HGL HSF-1 luciferase reporter, 8 h; 100% = twice DMSO control signal. activation, % at 9 µM. 300,000 tested, 1.7% active. AID 504408, 2011;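 active = mean replicate activation of at least 50% with a set share of replicates each reaching 50%; inconclusive = only one of those two conditions met; inactive = mean below 50% and too few replicates reaching it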;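 also: 0% = median of the neutral control wells and 100% = twice that signal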
HSF1 inh: HSF1 inhibitors in luciferase reporter cells, primary screen, cell-based, NIH3T3, luminescence | AID 2098, 2009 | NIH3T3-HGL HSE-luciferase, MG132-induced, luminescence 8 h; active compounds read low | activity change, negative = inhibition, % at 7.5 µM (by protocol) | 300,000 tested, 0.77% active;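 active = more than half of replicate wells show activity change below -50%, luminescence cut by over half; inconclusive = some wells, but at most half, below -50%; inactive = no replicate well below -50%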;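 also: luciferase reports HSF-1 transcriptional activity via heat shock element; 0% = median of DMSO wells and -100% = zero luminescence signal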
Vif imaging: HIV Vif self-association inhibitors, primary screen, imaging, HEK293T, single point. HEK293T cells, Vif self-association by quenched fluorescence, 24 h. inhibition, % at 7.49 µM. 340,000 tested, 0.35% active. AID 602346, 2012; in the data active = inhibition above about 50%, passing the limit was not always enough; inconclusive = no clear call, values can overlap the other calls; inactive = below about 31%
* = called active by the depositor; ? = inconclusive; nt = no result shown; + = active, no number.

SMILES	esBAF inh	HSF1 activator	HSF1 inh	Vif imaging
O=C(Nc1ccc(Br)c(Cl)c1)c1ccco1	51.7*	26.4	9.4	16.4
Cc1ccc(S(=O)(=O)Nc2ccc3c(c2)C(=O)N([C@H](C)CO)C[C@@H](C)[C@@H](CN(C)C(=O)NC2CCCCC2)OCCCC[C@@H](C)O3)cc1	13.8	nt	nt	nt
CC(=O)c1cccc(N=Cc2c(O)c3ccccc3oc2=O)c1	-3.4	105.7*	73.7	0.8
O=C(C[C@H]1CC[C@H]2[C@@H](COC[C@@H](O)CN2C(=O)c2ccccn2)O1)N1CCN(c2ccccc2)CC1	2.3	nt	nt	nt
COc1cccc(C(=O)NCC2CCCN2S(=O)(=O)c2ccccc2)c1 (stereo unspecified)	-3.3	8.0	8.0	-2.3
COc1ccc(Oc2nccc(OC)c2C#N)cc1	8.5	8.2	1.0	33.8
CC(=O)c1ccc(OCc2cc(C(=O)N(C)C3CCOC3)no2)cc1 (stereo unspecified)	61.2*	-7.0	-7.3	-12.2
CN(C)c1cccc(C(=O)NNC(=O)CN2C(=O)C3CC=CCC3C2=O)c1 (stereo unspecified)	42.5*	nt	nt	14.2
CC(/C=C1\SC(=S)N(CCC(=O)Nc2cccc(C(=O)O)c2)C1=O)=C\c1ccccc1	1.9	3.1	-4.4	6.0
C=CCO/N=C/C1C(=O)CC(C)(C)CC1=O	nt	6.3	-7.6	16.9
O=[N+]([O-])c1ccccc1C=NN1CCCCCC1	46.7*	nt	nt	16.0
CCN(CC(=O)Nc1ccc2c(c1)OCCO2)C(=O)c1cc(Cl)nc2ccccc12	0.7	nt	nt	-4.9
COCCn1c(C)cc(C(=O)CN2C(=O)NC3(CCCCCC3)C2=O)c1C	?	nt	nt	-0.3
Cn1cnc2cc(NCc3ccc(Cl)cc3)ccc21	?	66.4*	63.1	-2.8
O=C(NCc1ccccc1)C1CCCN(S(=O)(=O)c2cccc3nsnc23)C1 (stereo unspecified)	-6.8	-77.9	-72.2*	-1.8
Cc1ccnc(NS(=O)(=O)c2ccc(NC(=O)COc3ccccc3)cc2)n1	nt	-91.0	-87.9*	25.0
COc1ccc(NC(=O)Nc2ccc3c(c2)C(=O)N([C@H](C)CO)C[C@H](C)[C@H](CN(C)S(=O)(=O)c2cccs2)O3)cc1	-4.8	nt	nt	nt
Cc1cnc(C(=O)Nc2ccc(C)c(S(=O)(=O)N(C)C)c2)cn1	nt	1.3	5.8	7.7
C[C@@H]1CN([C@H](C)CO)C(=O)c2cc(NC(=O)NC3CCCCC3)ccc2O[C@@H](C)CCCCO[C@@H]1CN(C)S(=O)(=O)c1ccccc1	-1.3	nt	nt	nt
COc1ccc(NC(=O)c2noc3c2CCC3)cc1	94.9*	45.2	16.1	?
CC(C)(C)NC(=O)c1nc2ccccc2s1	38.2	15.1	-0.5	17.7
OCCC1CN(Cc2c(O)ccc3ccccc23)CCN1CCc1ccccc1 (stereo unspecified)	nt	215.6*	167.2	-6.2
CCOC(=O)COc1ccc(Br)cc1/C=C\c1[nH]c(=O)[nH]c(=O)c1[N+](=O)[O-]	nt	13.3	7.4	-6.7
Cc1nn2cc(-c3cccc(Cl)c3)cnc2c1Cl	78.9*	8.3	3.2	-3.9
COc1ccc(C(=O)NCC2CCCO2)cc1OC (stereo unspecified)	-4.9	-7.1	1.4	-0.8
SMILES	esBAF inh	HSF1 activator	HSF1 inh	Vif imaging
N/C(=N\OC(=O)COc1ccc(Cl)cc1Cl)c1cccnc1	56.4*	92.8*	48.7	18.9
O=C1S/C(=C\c2ccc(N3CCOCC3)o2)C(=O)N1c1ccccc1	0.0	32.4	5.0	23.2
CN(C)c1ccc(NC(=O)Nc2cccc(Cl)c2)cc1	54.2*	29.4	26.0	-9.1
CCOC(=O)C[C@H]1c2cc(F)ccc2S(=O)(=O)N1c1cccc(OC)c1	-3.0	13.7	7.0	-9.3
COc1ccc(C(=O)Nc2cccc3cccnc23)cc1OC	23.3	68.2*	56.6	11.2
CN(C)C(CNC(=O)c1ccc2nccnc2c1)c1ccco1 (stereo unspecified)	?	nt	nt	-9.5
CCCOc1ccc(/C=C/c2[nH]c(=O)[nH]c(=O)c2[N+](=O)[O-])cc1OCC	-10.3	5.4	3.0	1.2
CNC[C@H]1Oc2cc(-c3ccc(C#N)cc3)ccc2S(=O)(=O)N([C@H](C)CO)C[C@@H]1C	-7.7	nt	nt	nt
COc1ccc(CCNC(=O)C2CCCN(S(=O)(=O)c3ccc(F)cc3)C2)cc1OC (stereo unspecified)	6.0	-67.3	-56.5*	-6.9
C[C@H](CO)N1C[C@H](C)[C@@H](CN(C)C(=O)Nc2ccc(C(F)(F)F)cc2)OCCCC[C@H](C)Oc2ccc(NS(=O)(=O)c3cccs3)cc2C1=O	-5.7	nt	nt	nt
O=C(/C=C/c1ccco1)NC(=S)Nc1nc(-c2ccc(Cl)cc2)cs1	nt	63.3*	22.4	13.2
O=[N+]([O-])c1cc([N+](=O)[O-])c(Oc2c(F)cccc2F)cc1NN1CCCCC1	-5.1	62.0*	30.1	-2.7
C[C@@H]1CCCCO[C@@H](CN(C)Cc2ccc(C(F)(F)F)cc2)[C@H](C)CN([C@@H](C)CO)C(=O)c2cc(NC(=O)c3ccncc3)ccc2O1	3.7	nt	nt	nt
COc1cccc(-c2cc3nc(NCc4cccnc4)n(C)c(=O)c3s2)c1	45.7*	nt	nt	-24.9
CCCNC(=O)C[C@H]1C[C@H]2c3cc(NS(=O)(=O)c4ccccc4)ccc3O[C@H]2[C@@H](CO)O1	5.9	nt	nt	nt
CCCN1[C@H](C(=O)NC2CCC2)[C@@H](CO)[C@@H]2Cn3c(ccc(-c4cccnc4)c3=O)[C@@H]21	2.1	nt	nt	nt
CCOc1ccc2nc(NCCNC(=O)Nc3ccccc3)c(C#N)cc2c1	3.4	-0.7	-2.9	56.5*
CCCCOc1ccc(-c2ncc(Cl)cn2)cc1	86.0*	17.2	25.9	-1.8
COc1ccc2c(c1OC)C(=O)N(c1cccc(C(F)(F)F)c1)C2	46.1*	40.0	18.3	-3.2
O=C(Nc1cccc(Cl)c1)N1C[C@@H]2[C@H](c3ccccc31)[C@@H](CO)N2CC1CCOCC1	0.0	nt	nt	nt
CCSc1nsc(NC(=O)Nc2ccccc2Cl)n1	41.4*	nt	nt	-7.5
COc1ccc(-c2nn(-c3ccccc3)cc2CO)cc1	17.4	23.7	10.3	4.0
N#CCC(=O)Nc1ccc(C(=O)OCC(=O)c2ccc3c(c2)OCCO3)cc1	67.9*	-2.9	4.3	7.1
Cc1cc(C(=O)CN2C(=O)NC3(CCCCCC3)C2=O)c(C)n1C	44.0*	nt	nt	13.6
Oc1cccc(-c2nc3ccc4ccccc4c3c3c2CCC3)c1	nt	59.4*	37.0	-15.9
Cc1ccc(S(=O)(=O)N/N=c2\oc3ccccc3cc2C(=O)Nc2cccc(C)c2)cc1	nt	58.0*	37.2	nt
CO[C@@H]1CN(C)C(=O)c2cc(NS(C)(=O)=O)ccc2OC[C@H](C)N(C(=O)C2CCCC2)C[C@@H]1C	0.9	nt	nt	nt
Cc1nc(-c2ccc(Cl)cc2)sc1C1(C)CC(c2ccccc2Br)=NO1 (stereo unspecified)	nt	15.8	11.2	nt
CCCOc1ccc(OCCSc2ncccn2)cc1	nt	72.4*	42.2	-14.5
Cc1cccc(C)c1NC(=O)CN1C(=O)C2CC=CCC2C1=O (stereo unspecified)	-4.6	nt	nt	-2.3
